Bioassay records: PubChem BioAssay, several laboratories
S1P4 agonist: human S1P4 receptor agonism; O95977; S1P4-expressing cell line, agonist reporter assay; activation, % at 4.98 µM; 0.35% of 220,000 active; AID 1509; in the data active means activation above about 11%
S1P4 antagonist: blocks the human S1P4 receptor | O95977 | S1P4-expressing cells, antagonist mode, reporter read-out | inhibition, % at 4.98 µM | 0.26% of 220,000 active | AID 1510; in the data active means inhibition above about 29%
p97 ATPase inh: human p97 ATPase inhibition; recombinant p97 ATPase, Kinase-Glo ATP luminescence, 3 h; P55072; 0.42% of 220,000 active; inhibition, % at 8 µM; in the data active means inhibition above about 15%
Arbovirus anti: antivirals against arbovirus infection. 0.37% of 200,000 active. arbovirus infection cell-based antiviral screen. inhibition, % at 10 µM; in the data active means inhibition above about 30%
DTT redox prof: compounds producing H2O2 with reducing agent – biochemical, NIH compound library profiling, artefact control for MLSCN library redox annotation, primary screen; activation, % at 10 µM; DTT-dependent redox cycling H2O2, phenol red/HRP absorbance; 100% = 100 µM peroxide control, 0% = buffer; 0.03% of 200,000 active;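 active means activation of at least 50% relative to the plate's high and low controls in the primary single-dose screen; inactive means activation below 50%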;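 further: compound incubated with DTT at 0.8 mM final as the reducing agent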
S1P3 antag: S1P3 (human) receptor antagonism. Q99500. CHO S1P3 NFAT-BLA reporter, FRET fluorescence, antagonist mode. inhibition, % at 4.98 µM. 0.27% of 170,000 active. AID 485;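 active means inhibition above the plate cutoff, the mean inhibition of test wells on that plate plus 3 SD, cut at about 28% in these data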;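 further: cells challenged with S1P at its EC80 of 0.8 µM; blue over green emission ratio from cleaved BLA substrate after 4 h stimulation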
S1P4 agonist cf: confirmation of human S1P4 receptor agonists; shares compounds with S1P4 agonist; 7% of 740 active; activation, % at 4.98 µM; S1P4 agonist cell-based reporter assay; in the data active means activation above about 12%
S1P1 ag: human S1P1 agonism as S1P4 agonist counter-screen | shares compounds with S1P4 agonist | S1P1 agonist cell-based assay, activation | activation, % at 4.98 µM | 4% of 740 active | AID 1563; in the data active means activation above about 21%
Target sequence (P21453 whole entry, looked up): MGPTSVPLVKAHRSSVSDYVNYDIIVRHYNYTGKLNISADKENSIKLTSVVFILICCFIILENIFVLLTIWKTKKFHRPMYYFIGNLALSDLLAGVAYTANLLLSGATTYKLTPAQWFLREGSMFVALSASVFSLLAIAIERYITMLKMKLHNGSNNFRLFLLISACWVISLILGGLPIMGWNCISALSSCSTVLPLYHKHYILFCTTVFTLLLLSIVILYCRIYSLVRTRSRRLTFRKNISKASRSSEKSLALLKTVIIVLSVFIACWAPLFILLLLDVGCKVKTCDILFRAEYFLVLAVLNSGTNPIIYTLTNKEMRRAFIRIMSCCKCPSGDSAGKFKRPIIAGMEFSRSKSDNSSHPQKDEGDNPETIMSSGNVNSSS
Numbers stand for hits; i = inactive; nt = no result given. Most compounds without a hit are left out; they make up all but 1.6% or so of the library.

SMILES	S1P4 agonist	S1P4 antagonist	p97 ATPase inh	Arbovirus anti	DTT redox prof	S1P3 antag	S1P4 agonist cf	S1P1 ag
COc1cccc(NC(=O)CSc2nnc(Cc3cccs3)n2-c2ccc(C)cc2)c1	13	i	i	i	i	nt	i	i
O=C(O)Cc1cn(Cc2ccc(F)cc2)c2ccccc12	i	i	i	i	i	i	nt	nt
O=C1CC(C(=O)Nc2cccc3ccccc23)C2(CCCC2)O1 (stereo unspecified)	i	i	i	i	i	nt	nt	nt
Cc1ccc(Nc2c(-c3ccc(C)o3)nc3ncccn23)cc1	11.0	i	i	nt	nt	i	i	i
CCOC(=O)c1cc2c(=O)n3ccccc3nc2n(CCCOC)c1=NC(=O)C(C)(C)C	16	i	i	i	i	nt	i	i
CCc1nnc(NC=C2C(=O)OC(C)(C)OC2=O)s1	18	i	i	i	i	i	i	i
Cc1cc2[nH]c3ccccc3c2c(C)n1	i	i	i	i	i	i	nt	nt
CSc1nc(SCCO)c2sc3nc(-c4ccco4)c4c(c3c2n1)CC(C)(C)OC4	i	i	i	i	i	nt	nt	nt
CCOC(=O)c1sc(NC(=O)c2cc(-c3ccccc3)nc3ccccc23)c(C#N)c1C	i	i	i	i	i	nt	nt	nt
NC(=S)N/N=C/c1coc2ccc(F)cc2c1=O	36	i	i	nt	nt	i	i	i
O=C(COC(=O)c1c2c(nc3ccccc13)CCN(Cc1ccccc1)C2)Nc1c(F)cccc1F	58	i	i	i	i	i	i	i
Cc1ccc(/C=N/NC(=O)c2cccnc2)s1	12.9	i	i	nt	nt	i	i	i
CCCCOc1ccc(C(=O)N/C(=C/C=C/c2ccccc2)C(=O)NCCO)cc1	i	i	i	i	i	i	nt	nt
CC(=O)Oc1cc2oc(=O)c3c(c2cc1Cl)CCC3	15	i	i	i	i	i	i	i
CCSCc1nc2ccccn2c1Br	i	i	i	i	i	i	nt	nt
c1ccc2c(c1)N1CCCN=C1N2CCN1CCCCC1	18	i	i	i	i	i	i	i
CC(Nc1ccc2c(c1)OCCO2)C(=O)N1c2ccccc2CC1C (stereo unspecified)	16	i	i	i	i	i	29	i
Cc1cc(C(=O)CSc2nc3ccccc3c(=O)[nH]2)c(C)n1CC1CCCO1 (stereo unspecified)	53	i	i	i	i	i	i	i
COc1cccc(NC(=S)N(CCc2c(C)[nH]c3ccccc23)Cc2cccs2)c1	15.8	i	i	i	i	i	i	i
COCCCNC(=O)c1ccc(Cn2c(=O)c3ccccc3n(Cc3ccccc3C#N)c2=O)cc1	58	i	i	i	i	nt	i	i
CCC/C=N/Nc1nc2ccccc2s1	64	i	i	i	i	i	i	i
CCCCC(=O)Nc1cc(Cl)ccc1C(=O)O	i	i	i	i	i	i	nt	nt
COc1ccc(Cn2ccnc2)cc1[N+](=O)[O-]	12	i	i	i	i	i	i	i
Cc1c(/C=N/O)sc2ccccc12	i	i	i	nt	nt	i	nt	nt
COc1ccc(-c2csc(NC(=O)CSc3nc(SC)ns3)n2)cc1	i	i	i	i	i	i	nt	nt
SMILES	S1P4 agonist	S1P4 antagonist	p97 ATPase inh	Arbovirus anti	DTT redox prof	S1P3 antag	S1P4 agonist cf	S1P1 ag
COc1ccc(C(=O)C2CCCN(C(=O)c3noc4c3CCCC4)C2)c(C)c1 (stereo unspecified)	i	i	i	i	i	i	nt	nt
O=c1oc2cc(O)c(Cl)cc2c2ccccc12	i	i	i	i	i	i	nt	nt
COc1ccc(C2=NN(C(=O)CN3CCCC3)C(c3ccc(OC)cc3)C2)cc1 (stereo unspecified)	39.5	i	i	nt	nt	i	i	i
C/C(=N\N1CCN(Cc2ccc(Cl)cc2)CC1)c1ccc(F)cc1	75	i	i	nt	nt	i	i	i
Cc1ccc(C(=O)/C=C2/NC(=O)CS2)cc1	20	i	i	i	i	nt	i	i
CCOC(=O)NC1(C(F)(F)F)C(=O)N(Cc2ccccc2)C2=C1C(=O)CC(C)(C)C2 (stereo unspecified)	i	i	i	i	i	nt	nt	nt
CCOC(=O)Cc1csc(NC(=O)CSc2nc(N)c3c(C)c(C)sc3n2)n1	24	i	i	i	i	nt	i	i
CN(C)c1nnnn1-c1cccc(Oc2ncc(C(F)(F)F)cc2Cl)c1	i	i	i	i	i	i	nt	nt
O=C1NC(c2ccco2)Nc2sc3c(c21)CCN(Cc1ccccc1)C3 (stereo unspecified)	15.4	i	i	i	i	i	i	i
O=c1[nH][nH]c2nc(C(F)(F)F)cc(C(F)(F)F)c12	67	i	i	i	i	i	i	i
CS(=O)(=O)N1CCN(c2ccc(NC(=O)c3ccc([N+](=O)[O-])o3)cc2)CC1	i	i	i	i	i	i	nt	nt
Cc1cccc2cc(CN(Cc3cccnc3)C(=O)c3cccs3)c3nnnn3c12	i	i	i	i	i	i	nt	nt
CCOc1ccc(-c2nc(CN(Cc3ccccc3)C[C@@H]3CCC(=O)N3)c(C)o2)cc1	i	i	i	i	i	i	nt	nt
COC(=O)c1ccccc1NC(=O)CSc1n[nH]c(-c2cccnc2)n1	i	i	i	i	i	i	nt	nt
COC(=O)c1c(NC(=O)C2(C)Cc3ccccc3C(=O)O2)sc2c1CCCC2 (stereo unspecified)	i	i	i	i	i	nt	nt	nt
O=C(N/N=C/c1ccncc1)c1cccc(N/N=C/c2ccncc2)c1	i	i	i	i	i	i	nt	nt
O=C(CN1C(=O)NC2(CCSC2)C1=O)N1CCN(c2ccc(F)cc2)CC1 (stereo unspecified)	18	i	i	nt	i	nt	i	i
CC1Cc2ccccc2N1C(=O)NC1CC(=O)N(c2ccc3c(c2)OCCO3)C1 (stereo unspecified)	i	i	i	i	i	i	nt	nt
Cc1ccc2c(CC(=O)NC3CCCc4ccccc43)coc2c1 (stereo unspecified)	i	i	i	i	i	i	nt	nt
COc1cc(CNCCO)cc(Cl)c1OCc1ccccc1Cl	11.1	i	i	i	i	i	i	i
CC1CCCCN1C(=O)Cc1ccc(Cl)cc1 (stereo unspecified)	i	i	i	i	i	i	nt	nt
COc1ccccc1N=c1oc2cc(O)ccc2cc1C(=O)NCC1CCCO1 (stereo unspecified)	38.0	i	i	i	i	i	i	i
O=C(O)C1CSC(c2ccc3c(c2)OCO3)N1 (stereo unspecified)	i	i	i	nt	nt	i	nt	nt
O=C(NCC(c1ccco1)N1CCN(c2ccccc2F)CC1)OCc1ccccc1 (stereo unspecified)	33	i	i	i	i	i	i	i
CCCCC(=O)NC(Nc1ccc(C)cn1)(C(=O)OCC)C(F)(F)F (stereo unspecified)	17.7	i	i	i	i	nt	i	i
Cc1ccccc1NC(=S)NCc1ccccc1	i	i	i	i	i	i	nt	nt
